Assay results from ChEMBL document CHEMBL2218924, “A broad activity screen in support of a chemogenomic map for kinase signalling research and drug discovery” (Biochem J, 2013).

Target: High affinity nerve growth factor receptor (Homo sapiens) (UniProt P04629)
Settings: at 10 µM

High affinity nerve growth factor receptor (Homo sapiens), sequence (P04629 33-796 limits assumed): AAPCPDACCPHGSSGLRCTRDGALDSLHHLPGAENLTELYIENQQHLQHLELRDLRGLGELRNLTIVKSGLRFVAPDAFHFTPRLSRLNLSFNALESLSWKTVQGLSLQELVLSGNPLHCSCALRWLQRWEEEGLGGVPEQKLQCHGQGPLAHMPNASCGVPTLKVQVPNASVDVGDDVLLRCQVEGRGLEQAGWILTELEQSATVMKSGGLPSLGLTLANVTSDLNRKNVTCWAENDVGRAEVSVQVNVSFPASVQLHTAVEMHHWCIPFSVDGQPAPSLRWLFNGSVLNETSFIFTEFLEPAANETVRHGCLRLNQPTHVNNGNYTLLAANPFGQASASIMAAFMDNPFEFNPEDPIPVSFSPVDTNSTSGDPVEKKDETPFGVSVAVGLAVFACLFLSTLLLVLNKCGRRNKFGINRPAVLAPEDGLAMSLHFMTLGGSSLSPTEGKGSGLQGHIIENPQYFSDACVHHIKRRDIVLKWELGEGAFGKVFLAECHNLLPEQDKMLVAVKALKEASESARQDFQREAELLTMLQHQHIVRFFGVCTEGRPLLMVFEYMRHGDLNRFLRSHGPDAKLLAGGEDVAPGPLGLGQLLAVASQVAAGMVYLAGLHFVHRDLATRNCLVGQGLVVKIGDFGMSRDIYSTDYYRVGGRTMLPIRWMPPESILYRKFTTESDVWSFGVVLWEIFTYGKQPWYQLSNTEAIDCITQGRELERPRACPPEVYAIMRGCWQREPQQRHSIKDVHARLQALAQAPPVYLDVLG

| Compound | residual activity [%] |
| --- | --- |
| Nc1nc(Nc2ccc(S(N)(=O)=O)cc2)nn1C(=S)Nc1c(F)cccc1F | -1 |
| NC(=O)c1ccc2[nH]c(-c3ccc(Oc4ccc(Cl)cc4)cc3)nc2c1 | 54 |
| CO[C@H]1[C@@H](OC)C[C@H](C)[C@@H](OC)C2=CC(=O)C=C(NC(=O)/C(C)=C/C=C/[C@H](OC)[C@@H](OC(N)=O)/C(C)=C/[C@@H]1C)C2=O | 118 |
| N#CC(C#N)=C(N)/C(C#N)=C/c1ccc(O)cc1 | 119 |
| O=C1Nc2cc(Br)ccc2/C1=C1/Nc2ccccc2/C1=N\O | 0 |
| c1ccc(-c2n[nH]c3c2oc2ccccc23)cc1 | 2 |
| COc1cc2ncnc(Nc3ccc(NC(=O)c4ccccc4)cc3)c2cc1OC | 20 |
| COc1cc2ncc(-c3ccccc3)nc2cc1OC | -1 |
| COc1cc2ncnc(Nc3ccc(Oc4ccccc4)cc3)c2cc1OC | 82 |
| CN(C)c1ccc(/C=C2\C(=O)Nc3ccccc32)cc1 | 3 |
| O=C1Nc2ccccc2/C1=C1/Nc2ccccc2/C1=N\OCCC(O)CO (centres undefined) | 0 |
| Oc1ccc(-c2nc(-c3ccc(F)cc3)c(-c3ccncc3)[nH]2)cc1 | 83 |
| COc1ccc(C(=O)Nc2sc3c(c2C(N)=O)CCCC3)cc1OC | 76 |
| N#CCCc1ccc2c(c1)-c1[nH]c3ccc([N+](=O)[O-])cc3c1CC(=O)N2 | 23 |
| CCN(CC)C(=O)c1ccc(Nc2nc(OCC3CCCCC3)c3nc[nH]c3n2)cc1 | 0 |
| C[C@@H](N)[C@H]1CC[C@H](C(=O)Nc2ccncc2)CC1 | 105 |
| N#C/C(=C(\N)Sc1ccc(N)cc1)c1ccccc1C(F)(F)F | 85 |

| Compound | residual activity [%] |
| --- | --- |
| c1ccc2c(-c3ccncc3)c[nH]c2c1 | 55 |
| O=C(O)c1ccc2c3c1cccc3c(=O)n1c3ccccc3nc21 | 19 |
| Nc1ccc2ncnc(NCCc3ccc(Oc4ccccc4)cc3)c2c1 | 56 |
| O=C(Nc1cccc(Nc2nccc(Nc3cccc(C(F)(F)F)c3)n2)c1)C1CC1 | 1 |
| N#Cc1cnc2cnc(NCc3cccnc3)cc2c1Nc1ccc(F)c(Cl)c1 | 88 |
| Ic1cccc(CSc2nnc(-c3ccncc3)o2)c1 | 64 |
| CN(C)CCCn1cc(C2=C(c3c[nH]c4ccccc34)C(=O)NC2=O)c2ccccc21 | 13 |
| O=C1Nc2ccc(Br)cc2/C1=C\c1cc2c([nH]1)CCCC2 | 20 |
| O=C1NC(=O)/C(=C/c2ccc3c(c2)OC(F)(F)O3)S1 | 60 |
| Oc1c2ccccc2c2c3c(cccc13)N=N2 | -1 |
| CO[C@H]1C[C@@H]2CC[C@@H](C)[C@@](O)(O2)C(=O)C(=O)N2CCCC[C@H]2C(=O)O[C@H]([C@H](C)C[C@@H]2CC[C@@H](O)[C@H](OC)C2)CC(=O)[C@H](C)/C=C(\C)[C@@H](O)[C@@H](OC)C(=O)[C@H](C)C[C@H](C)/C=C/C=C/C=C/1C | 41 |
| Cc1cc(Nc2nc(-c3ccccc3)nc3ccccc23)n[nH]1 | -1 |
| COc1cc2ncnc(N3CCN(C(=O)Nc4ccc(Oc5ccccc5)cc4)CC3)c2cc1OC | 30 |
| Cc1nc2cc3nc(-c4cccs4)cnc3cc2n1C | 27 |
| CCC(=O)Nc1ccc2ncnc(Nc3cccc(Br)c3)c2c1 | 96 |
| CC#CC(=O)Nc1cc2c(Nc3ccc(F)c(Cl)c3)ncnc2cn1 | 111 |
| Cn1cnc2cc3c(Nc4cccc(Br)c4)ncnc3cc21 | 82 |

Target: BDNF/NT-3 growth factors receptor (Homo sapiens) (UniProt Q16620)
Sequence (Q16620 32-822 limits assumed): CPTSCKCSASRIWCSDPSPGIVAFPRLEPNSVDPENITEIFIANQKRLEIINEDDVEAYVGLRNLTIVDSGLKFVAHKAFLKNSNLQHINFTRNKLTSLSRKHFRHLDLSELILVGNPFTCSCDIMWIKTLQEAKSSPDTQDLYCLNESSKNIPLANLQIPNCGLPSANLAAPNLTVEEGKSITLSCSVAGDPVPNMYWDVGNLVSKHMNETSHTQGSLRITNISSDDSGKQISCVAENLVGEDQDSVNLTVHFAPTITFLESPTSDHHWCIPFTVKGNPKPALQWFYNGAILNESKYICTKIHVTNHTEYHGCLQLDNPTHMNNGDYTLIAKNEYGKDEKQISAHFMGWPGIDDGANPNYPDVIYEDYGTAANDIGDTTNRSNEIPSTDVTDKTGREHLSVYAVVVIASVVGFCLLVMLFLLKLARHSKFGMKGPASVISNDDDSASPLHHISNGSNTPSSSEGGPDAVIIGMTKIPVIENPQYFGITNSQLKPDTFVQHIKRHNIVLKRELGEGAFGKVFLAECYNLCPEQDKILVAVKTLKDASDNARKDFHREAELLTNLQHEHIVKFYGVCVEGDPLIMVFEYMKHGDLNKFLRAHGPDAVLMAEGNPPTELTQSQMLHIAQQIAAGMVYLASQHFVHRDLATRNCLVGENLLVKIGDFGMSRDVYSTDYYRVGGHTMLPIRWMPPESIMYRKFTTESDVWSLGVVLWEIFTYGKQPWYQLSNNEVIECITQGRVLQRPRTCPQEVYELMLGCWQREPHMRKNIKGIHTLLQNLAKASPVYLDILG
Settings: at 1 µM

| Compound | residual activity [%] |
| --- | --- |
| Nc1nc(Nc2ccc(S(N)(=O)=O)cc2)nn1C(=S)Nc1c(F)cccc1F | 0 |
| NC(=O)c1ccc2[nH]c(-c3ccc(Oc4ccc(Cl)cc4)cc3)nc2c1 | 103 |
| CC(=O)c1ccc(N2CCOCC2)cc1O | 84 |
| CO[C@H]1[C@@H](OC)C[C@H](C)[C@@H](OC)C2=CC(=O)C=C(NC(=O)/C(C)=C/C=C/[C@H](OC)[C@@H](OC(N)=O)/C(C)=C/[C@@H]1C)C2=O | 113 |
| N#CC(C#N)=C(N)/C(C#N)=C/c1ccc(O)cc1 | 99 |
| O=C1Nc2cc(Br)ccc2/C1=C1/Nc2ccccc2/C1=N\O | -1 |
| c1ccc(-c2n[nH]c3c2oc2ccccc23)cc1 | 45 |
| COc1cc2ncnc(Nc3ccc(NC(=O)c4ccccc4)cc3)c2cc1OC | 54 |
| COc1cc2ncc(-c3ccccc3)nc2cc1OC | 54 |
| COc1cc2ncnc(Nc3ccc(Oc4ccccc4)cc3)c2cc1OC | 102 |
| CN(C)c1ccc(/C=C2\C(=O)Nc3ccccc32)cc1 | 46 |
| O=C1Nc2ccccc2/C1=C1/Nc2ccccc2/C1=N\OCCC(O)CO (centres undefined) | -2 |
| Oc1ccc(-c2nc(-c3ccc(F)cc3)c(-c3ccncc3)[nH]2)cc1 | 99 |
| COc1ccc(C(=O)Nc2sc3c(c2C(N)=O)CCCC3)cc1OC | 70 |
| N#CCCc1ccc2c(c1)-c1[nH]c3ccc([N+](=O)[O-])cc3c1CC(=O)N2 | 71 |
| CCN(CC)C(=O)c1ccc(Nc2nc(OCC3CCCCC3)c3nc[nH]c3n2)cc1 | 36 |
| C[C@@H](N)[C@H]1CC[C@H](C(=O)Nc2ccncc2)CC1 | 106 |
| N#C/C(=C(\N)Sc1ccc(N)cc1)c1ccccc1C(F)(F)F | 78 |

| Compound | residual activity [%] |
| --- | --- |
| c1ccc2c(-c3ccncc3)c[nH]c2c1 | 134 |
| O=C(O)c1ccc2c3c1cccc3c(=O)n1c3ccccc3nc21 | 86 |
| Nc1ccc2ncnc(NCCc3ccc(Oc4ccccc4)cc3)c2c1 | 82 |
| O=C(Nc1cccc(Nc2nccc(Nc3cccc(C(F)(F)F)c3)n2)c1)C1CC1 | 44 |
| N#Cc1cnc2cnc(NCc3cccnc3)cc2c1Nc1ccc(F)c(Cl)c1 | 3 |
| Ic1cccc(CSc2nnc(-c3ccncc3)o2)c1 | 32 |
| CN(C)CCCn1cc(C2=C(c3c[nH]c4ccccc34)C(=O)NC2=O)c2ccccc21 | 36 |
| O=C1Nc2ccc(Br)cc2/C1=C\c1cc2c([nH]1)CCCC2 | 48 |
| O=C1NC(=O)/C(=C/c2ccc3c(c2)OC(F)(F)O3)S1 | 44 |
| Oc1c2ccccc2c2c3c(cccc13)N=N2 | 32 |
| CO[C@H]1C[C@@H]2CC[C@@H](C)[C@@](O)(O2)C(=O)C(=O)N2CCCC[C@H]2C(=O)O[C@H]([C@H](C)C[C@@H]2CC[C@@H](O)[C@H](OC)C2)CC(=O)[C@H](C)/C=C(\C)[C@@H](O)[C@@H](OC)C(=O)[C@H](C)C[C@H](C)/C=C/C=C/C=C/1C | 102 |
| Cc1cc(Nc2nc(-c3ccccc3)nc3ccccc23)n[nH]1 | 1 |
| COc1cc2ncnc(N3CCN(C(=O)Nc4ccc(Oc5ccccc5)cc4)CC3)c2cc1OC | 39 |
| Cc1nc2cc3nc(-c4cccs4)cnc3cc2n1C | 69 |
| CCC(=O)Nc1ccc2ncnc(Nc3cccc(Br)c3)c2c1 | 77 |
| CC#CC(=O)Nc1cc2c(Nc3ccc(F)c(Cl)c3)ncnc2cn1 | 110 |
| Cn1cnc2cc3c(Nc4cccc(Br)c4)ncnc3cc21 | 107 |
